Pf growth 48h – Primary qHTS for delayed death inhibitors of the malarial parasite plastid, 48 hour incubation | P. falciparum luciferase growth in erythrocytes, 48 h | Potency, µM (titrated, usually from 28.7 µM), for inactives: at the top dose activity change, negative = inhibition, hits mostly inhibitors | 5.9% of 310,000 active; note: potency is the fitted concentration of half-maximal effect; % is set by controls: 0 for no effect and ±100 for the full control effect
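Growth was read as firefly luciferase luminescence after a 48 h, 37 C, 5% CO2 exposure of compounds to reporter-bearing P. falciparum cultures (0.1% parasitemia, 2% hematocrit final) in Albumax-supplemented RPMI 1640.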
Shiga inhibitor – A qHTS for Small Molecule Inhibitors of Shiga Toxin. 9.2% of 290,000 active. inhibition, % at 38.7 µM. Vero cells, Shiga toxin protein synthesis inhibition reporter; in the data active = inhibition mostly above about 28%, no sharp cut-off; inactive = mostly below about 43%; note: 0% is about no effect
CHX counter – Cycloheximide Counterscreen for Small Molecule Inhibitors of Shiga Toxin | max response, % | 12% of 300,000 active | cell reporter, cycloheximide protein synthesis inhibition counterscreen | AID 2314, 2010; in the data active = max response mostly above about 13%, no sharp cut-off; inactive = mostly below about 14%; note: read at 38.3 µM for the half of the compounds with a filed dose; 0% is about no effect
Pf growth 96h – Primary qHTS for delayed death inhibitors of the malarial parasite plastid, 96 hour incubation; P. falciparum luciferase reporter growth, 96 h; Potency, µM (doses to about 28.7 µM), for the others: top-dose activity change, negative = inhibition, most hits filed as inhibitors; 6.9% of 320,000 active; AID 504834, 2011; note: potency is the fitted concentration of half-maximal effect; % is set by controls: 0 for no effect and ±100 for the full control effect
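96 h incubation, 37 C, 5% CO2, of luciferase-reporter P. falciparum-infected RBCs (2% hematocrit, 0.05% parasitemia final) with test compounds; endpoint luminescence.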
SARS PLpro yeast – qHTS of Yeast-based Assay for SARS-CoV PLP. S. cerevisiae expressing SARS-CoV PLpro, growth rescue. Potency, µM (titrated, usually from 32.9 µM), for the others: at the top dose activity, positive = growth rescue, usual class: activators. 0.19% of 330,000 active; calls by dose curve; note: potency is the fitted concentration of half-maximal effect; 0% is about no effect; nearly all actives have a fitted effect of over 55% in size
AMA1-RON2 inh – qHTS for Inhibitors of AMA1-RON; Towards Development of Antimalarial Drug Lead: Primary Screen; Plasmodium falciparum AMA1 (3D7) - RON2 peptide interaction; AlphaScreen AMA1-biotinylated RON2 peptide binding; Potency, µM (titrated, usually from 58.2 µM), without a hit: at the top dose activity change, negative = inhibition, usual class: inhibitors; 0.2% of 360,000 active;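 note: potency is the fitted concentration of half-maximal effect; 0% = vehicle wells and -100% = peptide control; nearly all actives have a fitted effect of over 45% in size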
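AMA1 (3D7) with his tag at 25 nM final met compounds first, then biotinylated RON2 peptide at 25 nM; detection used donor plus acceptor beads, 10 µg/mL apiece, read by AlphaScreen after 30 min at room temperature.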
Starred values were filed as active, the others as inactive; ? = inconclusive; nt = no result shown; [ ] = another dose, or the depositor's remark. In the library only some 19% were active in any assay of this set; here they are far more common. Unless noted, calls come from the whole dose curve; as a rule, active = well fitted curve in the direction sought with a large enough effect; inconclusive = small, poorly fitted or top-dose-only effect, or another doubt; inactive = no such curve, though single readings can be large; an effect the other way counts as inactive or inconclusive.

SMILES	Pf growth 48h	Shiga inhibitor	CHX counter	Pf growth 96h	SARS PLpro yeast	AMA1-RON2 inh
O=C(NCc1cccc(F)c1)c1noc2c1CCCC2	34.5%	54.3*	39.0*	?	-3.6%	-5.7%
Cc1cc(Cl)ccc1OCC(=O)N(Cc1cccs1)C1CCS(=O)(=O)C1 (stereo unspecified)	-11.2%	14.3	0.4	?	0.6%	-12.8%
Cc1sc(NC(=O)Cn2cnnn2)nc1-c1ccc(Cl)cc1	25.3%	-6.1	-1.3	40.5%	1.7%	-2.4%
COC(=O)c1sccc1NC(=S)Nc1ccc(F)cc1	2.2%	-11.2	-3.7	-14.4%	-3.1%	57.8%
O=C(CNC(=O)c1ccccn1)N/N=C/c1ccc2c(c1)OCO2	21.2%	100.1*	41.5*	?	-1.9%	112.3%
N/C(=N\OC(=O)c1cccc([N+](=O)[O-])c1)c1cccnc1	84.5%	23.0	25.9*	86.9%	7.8%	-21.4%
COc1ccc(-c2nc(NC(=O)c3ccco3)sc2C)cc1	nt	nt	nt	nt	nt	-8.8%
CC(=O)c1ccc(C(C)(C)c2ccc(C(C)=O)s2)s1	?	10.2	0.7	11.7µM*	-2.4%	63.5%
Cc1sc2nc(C3CC3)nc(SCC(=O)N3c4ccccc4CC3C)c2c1C (stereo unspecified)	?	-13.1	1.2	47.9%	-3.6%	10.4%
Cc1nc(NC(=O)c2ccccc2[N+](=O)[O-])sc1C(=O)N(C)C	39.5%	8.5	2.0	74.1%	0.3%	-10.1%
O=c1nc(Nc2ccccc2)sc2ccc([N+](=O)[O-])cc12	11.0%	-5.6	-7.9	?	15.3%	-10.0%[11.6 µM]
CC(=O)C(Cc1ccccc1)NC(=O)CN(C)Cc1ccccc1Cl (stereo unspecified)	?	-16.1	13.7	?	11.6%	3.2%
Nc1c(/C=C2/C=CC(=O)C(O)=C2)c(=O)nc2sc(CC(=O)N3CCCCC3)nn12	-7.7%	-14.0	2.8	-4.5%	11.2µM*	5.5%
Cc1nccn1-c1ccc(C(F)(F)F)cc1NC=O	75.2%	23.6	6.6	-9.1%	-0.2%	-2.7%
COc1ccc(-c2nc(NC(=O)c3[nH]c(C)c(C(C)=O)c3C)sc2C)cc1	-26.9%	68.2*	8.3	?	0.9%	-15.7%
CCOC(=O)c1c(C)[nH]c(C(=O)CSc2nnc(C3CC3)n2N)c1C	0.329µM*	30.3	17.1*	nt	14.4%	6.1%
N/C(Cc1ccc([N+](=O)[O-])cc1)=N\OC(=O)c1ccccc1F	97.1%	38.5*	18.3*	37.3%	-0.9%	1.8%
Cc1ccc(NC(=S)NNc2ncc(C(F)(F)F)cc2Cl)cc1	?	-8.0	-8.5	10.4µM*	-27.7%	37.9%
CN(C)S(=O)(=O)c1cccc(NC(=O)C2Cc3ccccc3CN2C(=O)c2ccco2)c1 (stereo unspecified)	?	69.0*	21.1*	?	3.8%	-24.8%
CN1CCN(CCCNC(=O)c2ccc(CS(=O)(=O)c3ccc(Br)cc3)o2)CC1	nt	12.3	-3.1	8.28µM*	0.0%	-2.5%
CC1=C(C(=O)OC(C)C)C(c2ccc(F)cc2)NC(=O)N1 (stereo unspecified)	3.6%	-9.5	-1.6	nt	-0.5%	2.6%
O=C(Nc1ccccc1)ON=C1CCCC1	8.28µM*	38.6	23.3*	?	-71.8%	14.9%
COc1ccc(Cn2nnnc2C(c2cccs2)N2CCN(c3ccc([N+](=O)[O-])cc3)CC2)cc1 (stereo unspecified)	10.4µM*	-1.0	-2.0	?	2.1%	-1.5%
CC1CCCC(C)N1C(=O)COC(=O)CNS(=O)(=O)c1ccc2ccccc2c1 (stereo unspecified)	nt	nt	nt	nt	nt	-2.7%
COc1cccc(C2c3c(-c4cc(Cl)c(C)cc4O)n[nH]c3C(=O)N2Cc2cccnc2)c1 (stereo unspecified)	nt	-18.6	-2.4	6.57µM*	11.1%	-7.8%
SMILES	Pf growth 48h	Shiga inhibitor	CHX counter	Pf growth 96h	SARS PLpro yeast	AMA1-RON2 inh
O=C1CC(c2ccc(F)cc2)CC(O)=C1C1NCCc2ccccc21 (stereo unspecified)	-9.0%	25.0	18.7*	-27.0%	-9.7%	0.0%
O=c1oc2c(CN3CCOCC3)c(O)ccc2c2c1CCCC2	?	1.6	-1.5	-0.8%[5.75 µM]	0.1%	27.8%
CC(=O)N1CCN(CC(=O)Nc2ccc3c(c2)CCC3)CC1	11.2%	9.8	-1.6	19.0%	-10.0%	13.3%
CC(=O)Nc1ccccc1NC(=O)c1ccc2c(c1)OCO2	nt	nt	nt	nt	nt	2.8%
COc1ccc(NC(=S)NC(=NS(=O)(=O)c2ccc(Cl)cc2)c2ccccc2)cc1	nt	nt	nt	nt	-0.4%	24.2%
O=C(c1ccc2c3n(nc2c1)-c1ccc(Cl)cc1CO3)N1CCOCC1	122.3%	56.5*	20.8*	172.6%	-6.6%	-0.7%
CCOc1cc(/C=N/O)ccc1OCC(=O)Nc1cccc(C)c1	14.9%	40.8*	31.0*	42.9%	-10.6%	3.9%
CCC1(c2ccccc2)NC(=O)N(CC(=O)N2CC(=O)Nc3ccccc32)C1=O (stereo unspecified)	?	nt	nt	?	0.4%	-2.9%
O=C1c2ccccc2N2C(=O)c3ccccc3[C@H]2N1c1ccccc1	nt	-15.0	-2.8	?	3.6%	-8.4%
O=C(NCc1ccccc1)/C(=C/c1ccco1)NC(=O)c1ccco1	?	-5.2	-2.3	-2.4%	-3.0%	-22.9%
CN(C)/C=N/C(=S)Nc1ccc(F)cc1	23.4%	38.1*	24.7*	38.5%	nt	-4.2%
CCCc1cc(=O)[nH]c(SCC(=O)c2[nH]c(C)c(C(=O)OCC)c2C)n1	6.3%	31.9	-3.2	-13.8%	22.6%	-1.1%
CCC(CC)C(=O)OCC(=O)Nc1cccc([N+](=O)[O-])c1	9.1%	37.2*	14.7*	23.8%	0.4%	-10.9%
CC(=O)NC1[C@H](O)C[C@@](O)(C(=O)O)O[C@H]1[C@H](O)[C@H](O)CO (stereo partly specified)	-3.0%	nt	nt	-7.1%	nt	nt
CCCCCCNC(=O)Nc1ccccc1	0.6%	61.3*	44.5*	7.7%	-4.4%	18.4%
COc1ccc(-c2csc(Nc3ccc(C)cn3)n2)cc1OC	11.2%	75.4*	34.0*	158.7%	1.0%	-4.1%
COc1ccc(-n2nc(C(=O)NCC(=O)N3CCN(c4ccccc4)CC3)c3ccccc3c2=O)cc1OC	0.1%	43.3*	22.4*	16.3%	-3.3%	-14.8%
O=C(NCC1CCN(Cc2cccc(Cl)c2)CC1)Nc1ccc(Cl)cc1	11.6%[0.00184 µM]	-1.9	2.1	5.5%	1.0%	-4.1%
Cc1ccc(S(=O)(=O)N2CCN(c3nccnc3C#N)CC2)cc1	-10.9%	-0.6	0.5	0.0%	0.0%	10.2%
